Source: PubChem BioAssay
Tb PYK inh = inhibitors of Trypanosoma brucei pyruvate kinase; AID 624173; TbPYK enzyme, Kinase-Glo Plus ATP luminescence, 45 min; Q57TT1; actives 0.12% (n = 410,000); Potency, µM (titrated, usually from 76.8 µM), without a hit: at the top dose activity, negative = inhibition, usual class: inhibitors; further: nearly all actives have a fitted effect of over 50% in size
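Luminescence from Kinase-Glo Plus, added after a 45-minute room-temperature reaction, served as the end-point read-out. The enzyme and substrate were preincubated with compound before ADP (130 uM final) initiated turnover. Concentration-effect curves came from normalized qHTS data.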
RE007 growth inh = less growth of the S. pombe RE007 Vpr strain | AID 651644 | actives 0.21% (n = 360,000) | Potency, µM (top dose mostly 92.2 µM), for inactives: at the highest dose activity change, negative = less growth, actives largely listed as inhibitors | S. pombe RE007 Vpr strain, BacTiter-Glo ATP luminescence, 24 h; active means well fitted falling curve with a large enough effect; inconclusive means small, poorly fitted or top-dose-only effect; inactive means no such curve, though single readings can be large or run the other way; further: nearly all actives have a fitted effect of over 50% in size
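Fission yeast RE007 carrying one integrated HIV-1 vpr copy, seeded at OD 0.01 in PMG+AL medium with 23 nL pinned compound. Grown 24 h at 30 degrees; viability read by BacTiter-Glo luminescence after 5 min.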
Sm TGR inh = S. mansoni TGR enzyme inhibition. Q962Y6. Potency, µM (doses to about 114 µM), for inactives: top-dose activity change, negative = inhibition, hits mostly inhibitors. AID 485364. purified TGR, DTNB reduction, TNB absorbance 405 nm. actives 3% (n = 360,000); further: nearly all actives have a fitted effect of over 60% in size
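First, TGR (20 nM dispensed) and NADPH were mixed with compound. Second, a 15 min room-temperature incubation followed. Third, further NADPH and then DTNB were added to start the reaction. Finally, TNB absorbance was monitored kinetically.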
FMDV inh = antivirals against foot and mouth disease virus. FMDV antiviral cell-based qHTS. Potency, µM (highest dose often 57.9 µM), for inactives: at the top dose activity change, negative = inhibition, most hits filed as inhibitors. actives 1.2% (n = 410,000). AID 1159524; calls by dose curve; tested in HEK293T cells; further: read-out not given here; nearly all actives have a fitted effect of over 45% in size
The depositor's hits bear a star; u = inconclusive; x = no result shown; [ ] = remark or other dose. In the library only some 3.7% were active in any assay of this set; here they are far more common. Unless noted, the call rests on the fitted dose curve; in most records, active means well fitted curve in the direction sought with a large enough effect; inconclusive means small, poorly fitted or top-dose-only effect, or another doubt; inactive means no such curve, though single readings can be large; an effect the other way counts as inactive or inconclusive. On the % scale 0 is the no-effect control and ±100 the full control effect; potency means the concentration at half of the fitted maximal effect.

SMILES	Tb PYK inh	RE007 growth inh	Sm TGR inh	FMDV inh
Cc1cc(NC(=O)CSCC(=O)Nc2cc(C(F)(F)F)ccc2N2CCOCC2)no1	-3.7%	2.5%	-1.6%	-19.8%
NN/C(=C\[N+](=O)[O-])Nc1ccccc1	1.1%	-17.0%	22.4µM*	17.5%
CNC(=S)N/N=C/c1ccc(-c2ccc(C(=O)O)cc2)o1	-26.0%	u	u	-22.5%
CN(C)C(=O)c1c([N+](=O)[O-])ncn1C	-1.6%	-9.3%	-2.1%	-21.4%
O=C(NCCCN1CCN(c2ccccc2)CC1)c1ccc2nc(Cc3ccccc3)oc2c1	-0.6%	x	-10.0%	u
CC(Cc1cccc(C(F)(F)F)c1)NCCCc1ccccc1 (configuration not stated)	x	x	x	20µM*
O=C(O)CCC(=O)CCC(=O)c1ccc(Cl)cc1	-4.1%	8.7%	28.2µM*	x
Cc1cccn2c(=O)c(/C=C(\C#N)C(=O)NC3CCS(=O)(=O)C3)c(N3CCC(C)CC3)nc12 (configuration not stated)	-2.5%	0.7%	-3.8%	-14.4%
COc1ccccc1C1CN(CCNC(=O)c2cscn2)Cc2ccccc2O1 (configuration not stated)	x	x	x	7.2%
Cc1ccc2occ(CC(=O)N3CCN(c4cccc(Cl)c4)CC3)c2c1	1.7%	x	0.4%	-21.9%
O=C(/C=C/Nc1ccc(F)cc1)c1cccs1	-13.5%	-20.9%	x	12.6µM*
O=C(O)CCc1ccc(-c2cccs2)n1NC(=O)c1cccs1	-1.1%	-24.6%	u	3.1%
O=C(O)c1ccc(-c2c[nH]c3ccc(-c4ccccc4)cc23)cc1C1CCCC1	7.0%	x	x	x
CC(C)C(NC(=O)/C(=C/c1ccco1)NC(=O)c1ccc(Br)o1)C(=O)O (configuration not stated)	1.2%	2.3%	35.5µM*	10.5%
CCc1ccc(S(=O)(=O)c2nnn(-c3ccc(F)cc3)c2N)cc1	1.4%	x	1.5%	-17.5%
O=C(/C=C/c1ccc(Cl)cc1)N1CCN(c2ccc([N+](=O)[O-])c(N3CCOCC3)c2)CC1	-1.5%	8.0%	-5.1%	14.1µM*
Cc1[nH]c(=O)[nH]c(=O)c1/C=N/NC(=O)[C@@H](NC(=O)OC(C)(C)C)C(C)C	7.2%	4.3%	35.5µM*	0.0%
CCc1ccc(NC(=O)c2sc3nc4n(c(=O)c3c2C)CCC4)cc1	1.3%	-6.1%	-9.1%	-2.7%
COc1ccc2c(c1)nc(SCC(=O)c1ccc(Br)s1)n2C	2.3%	-26.7%	31.6µM*	x
Cc1ccccc1C1(CC(=O)N2CC3CC4CC(C3)CC2C4)CC(=O)N(Cc2cccnc2)C1=O (configuration not stated)	x	x	x	6.9%
CCOC(=O)N1CCC(Nc2c(-c3ccccc3)c(=O)c2=O)CC1	5.5%	-13.6%	44.7µM*	-12.5%
COc1ccc(/C=C/C(=O)CCC(=O)O)cc1	-15.3%	-28.2%	0.2%	34.9%
O=C(NCc1ccco1)c1ccc(C(F)(F)F)cc1	1.4%	-1.8%	1.7%	1.4%
CCN1C(=O)/C(=C\C=C2/C=CC=CN2CC)SC1=S	u	u	u	-43.9%
O=c1cc(CO)oc(C(Nc2ccccn2)c2ccsc2)c1O (configuration not stated)	x	x	11.2µM*	x
SMILES	Tb PYK inh	RE007 growth inh	Sm TGR inh	FMDV inh
CCOC(=O)N1CCN(C(=O)c2ccc(CS(=O)(=O)c3ccccc3OC)o2)CC1	-14.1%	2.0%	0.0%	-18.7%
COc1ccc(CN2[C@@H](CC(C)=O)c3ccc(/C=C/C(C)=O)cc3S2(=O)=O)cc1	-1.9%	-10.8%	x	31.6µM*
Cc1oc2c(c1C(=O)NCc1cccnc1)C(=O)c1ccccc1C2=O	-7.1%	-13.4%	-19.6%	3.16µM*
Nc1c(Cl)ncnc1N/N=C/c1cccnc1	-0.5%	-3.0%	50.1µM*	-7.6%
CCOC(=O)[C@]12Cc3cc(OC)ccc3[C@H]1N(C1CCCCC1)C(=O)c1ccccc12	-1.2%	u	x	8.91µM*
COC(=O)[C@@]1(Cc2ccc(F)cc2)[C@H]2C(CC(=O)C(=O)N3CCCC3)C(=O)C[C@H]2CN1C(=O)c1ccccc1 (some centres not stated)	-3.0%	0.7%	x	u
COc1ccc(/C(C)=N/Nc2ccc(F)cc2F)c(O)c1	-4.7%	4.2%	-25.3%	65.3%
O=C(O)Cc1ccc(NC(=S)Nc2ccc(Br)cc2Cl)cc1	0.9%	6.1%	22.4µM*	3.1%
O=C(c1cc2cc(Cl)ccc2[nH]1)N1CCN(C(=O)c2ccco2)CC1	0.0%	7.3%	15.8µM*	5.2%
CCCCn1c(O)c(C(C)=NCCN2CCOCC2)c(=O)[nH]c1=O	0.9%	-8.2%	-2.9%	-7.4%
CC(C)C(Cl)=NOC(=O)Nc1ccc(S(N)(=O)=O)cc1	-16.8%	15.8µM*	x	u
CC(=O)Nc1cc(-c2ccc(N)nc2)cn2c(-c3cccc(C(F)(F)F)c3)cnc12	-0.9%	2.3%[18.4 µM]	x	-14.1%
Cc1cccc(N=Nc2ccc(O)c3ncccc23)c1	-18.7%	u	-11.0%	5.8%
